An excerpt weighted towards active compounds, which were near 5.5% of everything screened.
Giardia killer = Giardia lamblia killing. Giardia lamblia trophozoite viability. activity change, % at 7.66 µM, hits read low. 340,000 tested, 0.15% active. AID 540267; in the data active = activity change below about -80%; inconclusive = between about -30% and that limit;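 also: parasites exposed to compound for two days anaerobically before the ATP read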
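Luminescence from cellular ATP indicates surviving trophozoites (100 cells/well) following 48 hrs anaerobic compound treatment at 37 deg C; signal develops 15-30 min at room temperature.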
ELG1 repair inh = inhibitors of ELG1-dependent DNA repair in HEK293T cells; HEK293T ELG1-luciferase reporter, luminescence, 16 h; DNA damage induced by 5-fluorouridine; Potency, µM (doses to about 46.1 µM), for inactives: at the top dose activity change, negative = inhibition, usual class: inhibitors; 330,000 tested, 2.3% active; AID 504467; also: potency is read from the fitted curve at half-maximal effect; nearly all actives have a fitted effect of over 55% in size
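Quantitative HTS, concentration-response format. 2,000 cells/well co-treated with 5-fluorouridine and compound, 16 hr in 5% CO2 at 37 °C; ONE-Glo luminescence read after 30 min.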
FBPA coupling cs = counter-screen for Giardia aldolase inhibitors: coupling enzyme system. coupling enzyme system counterscreen, AmpLite Red fluorescence. activity change, negative = inhibition, % at 58.2 µM, hits read low. 290,000 tested, 0.67% active. AID 2472; in the data active = activity change below about -30%
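Final compound at 57.5 uM, incubated 10 min at RT with coupling enzyme reagent (glyceraldehyde-3-phosphate), then 20 min with substrate and AmpLite Red detection. Fluorescence read at 525/598 nm; tests interference with the coupling assay, not aldolase inhibition.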
Sfp PPTase inh = Sfp phosphopantetheinyl transferase inhibition | 310,000 tested, 3.5% active | Biochemical Sfp PPTase activity, qHTS | AID 1490 | Q9F4F7 | Potency, µM, without a hit: largest response in the series, negative = inhibition, hits mostly inhibitors;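 also: the enzyme is Sfp with the accession as filed and its product quenches rhodamine fluorescence; potency is read from the fitted curve at half-maximal effect; 0% = enzyme reaction without inhibitor and -100% = no enzyme wells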
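Fluorescence-quenching assay: 15 nM Sfp-PPTase preincubated 15 min at room temperature with compound, then 5 uM rhodamine-CoA and 12.5 uM BHQ-2-labelled YbbR peptide added. Fluorescence (ex 525/em 598 nm) read at start and after 30 min; difference gives rate.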
* hit, by the source's call; ? = inconclusive; / = no result shown. Unless noted, calls follow the shape of the dose curve; as a rule, active = well fitted curve in the direction sought with a large enough effect; inconclusive = small, poorly fitted or top-dose-only effect, or another doubt; inactive = no such curve, though single readings can be large; an effect the other way counts as inactive or inconclusive. Unless noted, % is scaled to controls: 0 for no effect and ±100 for the full control effect.

SMILES | Giardia killer | ELG1 repair inh | FBPA coupling cs | Sfp PPTase inh
COCc1nnc(NC(=O)C2CCN(C(=O)c3ccco3)CC2)s1 | 4.7 | 9.1% | 1.0 | 50.1µM*
COc1ccc(NC(=O)CCCn2c(=O)c3sccc3n(Cc3ccc(C)cc3C)c2=O)cc1 | 11.4 | ? | -0.3 | 50.1µM*
O=C(CSc1nccc(=O)[nH]1)NC1CCCC1 | 6.4 | 5.3% | 3.6 | 14.6%
N#Cc1c(C(F)(F)F)cc(-c2ccc(F)cc2)nc1SCC(=O)O | -7.8 | -2.4% | 10.5 | 16.0%
COCCCNC(=O)c1c(N)n(-c2cccc(S(N)(=O)=O)c2)c2nc3ccccc3nc12 | -17.6 | 11.6µM* | -2.0 | 3.1%
COc1ccc(Oc2ncc3nc(-c4cccs4)c(=O)n(Cc4cccc(OC)c4)c3n2)cc1 | / | / | -6.1 | 6.2%
COc1ccc(-c2cc(C(=O)Nc3c(C)n(C)n(-c4ccccc4)c3=O)c3ccccc3n2)c(OC)c1 | -0.4 | 10.3µM* | / | -1.9%
NC(=S)N=Nc1ccc(NN=C(N)N)cc1 | -15.9 | -1.6% | -17.0 | 0.562µM*
O=C(c1ccc(F)cc1)[C@@H]1[C@@H](C(=O)c2ccccc2)[C@@]2(C(=O)Nc3ccccc32)[C@H]2c3ccccc3C=CN12 | / | 5.2% | -26.5 | 1.6%
CC(=O)N1CCC[C@@]2(CCN(C(=O)Nc3cccc(C#N)c3)C2)C1 | / | / | 1.7 | 15.8%
O=C(NCCS(=O)(=O)N1CCN(c2ccc(F)cc2)CC1)C12CC3CC(CC(C3)C1)C2 | 1.8 | ? | / | /
COc1ccc(C2c3ccc(O)cc3Oc3ncn4nc(-c5cccnc5)nc4c32)cc1OC (stereo not given) | -1.5 | 10.3µM* | 0.2 | -2.9%
COc1ccc(C2CC(c3ccccc3)=NN2c2ccc(S(N)(=O)=O)cc2)cc1OC (stereo not given) | -12.6 | -20.4% | -4.4 | 89.1µM*
O=C(Nc1cccc(S(=O)(=O)N2CCCC2)c1)c1ccc2ccccc2n1 | -9.4 | 20.6µM* | 1.0 | -1.4%
CCn1nc(NC(=O)c2ccccn2)c2cc3cc(C)ccc3nc21 | -2.7 | ? | -4.1 | -20.7%
C=Cc1ccc2c(c1)N(C)C(=C)S2 | -1.9 | -0.5% | 0.1 | 10µM*
N=c1n(Cc2ccccc2)c2ccccc2n1CC(O)COc1ccccc1 (stereo not given) | -10.3 | ? | 0.7 | -3.5%
Cc1nc2ccccn2c1C(=O)N/N=C/c1ccc([N+](=O)[O-])o1 | -86.1* | 10.3µM* | -3.5 | -16.0%
CC1=CC(C)(C)Nc2ccc(C)cc21 | -22.5 | -0.4% | -16.2 | 44.7µM*
Nc1c(C(=O)N/N=C/c2cccnc2)oc2nc(-c3ccccc3)cc(-c3ccco3)c12 | -10.9 | 7.3µM* | -8.9 | -23.8%
Cc1sc2nc(CSc3ccccc3)nc(N3CCC(C(N)=O)CC3)c2c1C | -5.0 | ? | 0.9 | -9.1%
COc1ccc(CNC(=O)Cn2ncn3c(cc4ccccc43)c2=O)cc1 | 3.1 | 0.4% | -0.2 | -18.2%
NNC(=O)c1nc(-c2ccccc2)cc(-c2ccccc2)n1 | 28.1 | -1.5% | 0.1 | 0.9%
Cc1sc(NC(=O)CSc2nnnn2C)c(C#N)c1C | -10.1 | 4.7% | -3.6 | 19.4%
COc1cc(NC(=O)c2csc(N)n2)cc(C(=O)Nc2cccc(C(F)(F)F)c2)c1 | -28.9 | 23.1µM* | 0.1 | -16.8%
SMILES | Giardia killer | ELG1 repair inh | FBPA coupling cs | Sfp PPTase inh
Nc1ccc(S(=O)(=O)N2CCCC2C(=O)O)cc1 (stereo not given) | 3.9 | -0.4% | -19.2 | 79.4µM*
C/C(CCN1CCCc2nc(C)c(C)cc21)=N\O[C@@H](C)CN1CCCCc2nc(C)c(C)cc21 | / | / | -1.3 | 7.3%
N#Cc1c(SCC(=O)Nc2nccs2)sc2c(O)cc(=O)[nH]c12 | ? | 26.4% | -0.1 | 39.8µM*
Cc1ccc(NC(=O)NC(=O)CN2CCN(c3ccc(O)cc3)CC2)c(C)c1 | -1.8 | ? | -16.6 | 50.1µM*
C=CCn1c(NC(=O)c2ccccc2Cl)c(C#N)c2nc3ccccc3nc21 | -19.6 | ? | -51.6* | 79.4µM*
Cc1cccc2c3c(ccc12)C1=C(C(=O)C3=O)[C@@H](C)CO1 | / | / | -41.6* | -7.0%
Cc1ccc(CCNC(=O)C2CCN(S(=O)(=O)c3ccc4nc5c(c(C(=O)O)c4c3)CCCC5)CC2)cc1 | -24.5 | 0.4% | 8.9 | 14.7%
COc1ccc(-c2cc(-c3ccccc3)nc(-c3ccc4c(c3)NC(=O)CO4)c2)cc1 | -26.3 | 23.1µM* | -1.7 | 10.1%
O=c1onc(-c2ccccc2Cl)n1-c1ccccc1Cl | 0.0 | / | / | /
COC(=O)c1cc(=O)nc2sc3cc(OC)ccc3n12 | -17.8 | 2.4% | 0.6 | -4.6%
COC(=O)c1ccc(C(NC(=O)OCc2ccccc2)/C(F)=C/[C@@H](C)C(=O)NCc2nc3ccccc3s2)cc1 (stereo not given in full) | / | / | 2.6 | 9.0%
Cc1ccc2[nH]c(=O)c(C3C(C#N)=C(N)Oc4c3ccc3cccnc43)cc2c1 (stereo not given) | 16.4 | ? | 0.6 | -1.9%
N#C/C(=C\c1ccc(N2CCOCC2)o1)c1ccccc1 | -2.5 | ? | -44.1* | 25.1µM*
Cc1nn(-c2ccccc2)c2c1C1(C(=O)N(C(C)C)c3ccccc31)C(C#N)=C(N)O2 (stereo not given) | -4.5 | 0.0% | -55.0* | 4.8%
O=C(c1ccc([N+](=O)[O-])o1)N1CCc2ccccc21 | -88.1* | ? | 1.3 | 10.5%
O=[N+]([O-])c1cccc(S(=O)(=O)Nc2ccc(S(=O)(=O)N3CCCC3)cc2)c1 | 15.9 | / | / | /
Cc1cccc(NNC(=O)C(=O)NNc2cccc(C)c2)c1 | 4.5 | 6.51µM* | 3.0 | -13.1%
Cn1c(N)c(C(=O)Nc2ccccc2F)sc1=S | -20.1 | 21.6% | -0.4 | -19.8%
COc1ccc(OC)c(/C=N/N2CCN(c3ccc(Cl)cc3)CC2)c1 | -22.3 | 4.8% | 0.8 | 2.0%
CO[C@H]1C([C@@]2(C)O[C@@H]2CC=C(C)C)[C@]2(CC[C@H]1OC(=O)/C=C/C=C/C=C/C=C/C(=O)O)CO2 (stereo not given in full) | / | / | 1.7 | 39.8µM*
c1ccc2c(N3CCCCC3)nc(N3CCCCC3)nc2c1 | -10.7 | -1.1% | 1.8 | ?
COC(=O)N1CCC2(CCCN(Cc3ccccc3)C2)CC1 | / | / | 0.8 | -4.1%
CCc1ccccc1NC(=O)CNCC(=O)Nc1ccccc1CC | -2.8 | 4.0% | 0.1 | 0.5%
CCOc1cccc(=O)c2c(C)n(-c3ccc(C(=O)O)cc3)c(C)c12 | -13.2 | -1.0% | -8.2 | 28.2µM*
O=[N+]([O-])c1ccc(Cl)c2cccnc12 | -7.2 | -21.6% | -9.6 | -3.9%
O=C(NNC(=O)c1cccnc1)NC1CCCCC1 | -21.6 | 16.6% | 2.0 | 12.7%
Cc1ncc([N+](=O)[O-])n1CC(=O)Nc1cc(Cl)ccc1Cl | -17.0 | 0.8% | 1.8 | -4.3%
CC(=O)n1cc(Nc2ccc([N+](=O)[O-])cc2)c2ccccc21 | -3.1 | ? | 0.9 | 3.9%
O=C(O)c1cc(-c2ccc(/C=N/NC(=S)Nc3ccccc3)o2)ccc1Cl | -22.2 | ? | 1.1 | 39.8µM*
O=C(CSc1nnc(CNc2ccc(F)cc2)n1Cc1ccco1)N1CCOCC1 | 3.1 | 18.5% | 2.9 | -10.2%

Source: PubChem
